Experimental data: PubChem BioAssay (Tox21)
Results filed as inconclusive are left out. Activity calls are given as the source filed them. Unless noted, calls come from the whole dose curve.

Columns and labels:
[1] = qHTS assay to identify small molecule antagonists of the sonic hedgehog signaling (Shh) pathway (AID 1259369); note: nearly all actives have a fitted effect of over 45% in size; note: potency is the fitted concentration of half-maximal effect
Outline: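 Luminescence readout: firefly Luc under Gli1 response element in 3T3Gli1-Luc cells (NIH/3T3 clone). Antagonist mode, stimulation by conditioned medium; compound exposure 24hr at 37 C, 5% CO2.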

[2] = target: Estrogen receptor beta (Homo sapiens) (UniProt Q92731); test: qHTS assay to identify small molecule agonists of the estrogen receptor beta (ER-beta) signaling pathway (AID 1259377; active = well fitted activation curve with a large enough effect in the signal ratio in the repeat runs, not every such curve was filed as active; the % refers to the signal ratio)
Outline: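 qHTS in ER-beta-UAS-bla HEK293T cells: 6 hr settling, then 16 hr compound at 37C, then LiveBLAzer substrate 2 h at RT before fluorescence reading.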

[3] = target: Estrogen receptor beta (Homo sapiens) (UniProt Q92731); test: qHTS assay to identify small molecule antagonists of the estrogen receptor beta (ER-beta) signaling pathway (AID 1259378; active = well fitted inhibition curve with a large enough effect in the signal ratio in the repeat runs, not every such curve was filed as active; the % refers to the signal ratio; note: potency is the fitted concentration of half-maximal effect)
Outline: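 ER-beta-UAS-bla HEK293T cells in 2% charcoal-stripped FBS medium treated with compound plus 1nM final 17-beta-estradiol for 16 hr at 37C. Beta-lactamase reporter read by FRET substrate fluorescence after 2 hours at room temperature.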

[4] = qHTS assay to identify small molecule agonists of the androgen receptor (AR) signaling pathway in the presence of an antagonist - cell viability counter screen (AID 1259379; active = well fitted curve in the direction sought with a large enough effect in the repeat runs; an effect the other way counts as inactive or inconclusive; note: nearly all actives have a fitted effect of over 25% in size; note: potency is the fitted concentration of half-maximal effect;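 for activity change, negative = cytotoxicity: MDA-kb2 human breast cancer cells carrying an MMTV luciferase reporter; series mostly up to about 92 µM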)
Outline: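 Viability counter screen: CellTiter-Fluor fluorescence, measured in the same wells as the luciferase read-out. MDA-kb2 cells, 3,000/well, with nilutamide at 3.0uM final and compounds at 15 concentrations, 16 hr at 37C, 0% CO2.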

[5] = qHTS assay to identify small molecule antagonists of the estrogen receptor beta (ER-beta) signaling pathway - cell viability counter screen (AID 1259382; active = well fitted curve in the direction sought with a large enough effect in the repeat runs; an effect the other way counts as inactive or inconclusive; note: nearly all actives have a fitted effect of over 55% in size; note: potency is the fitted concentration of half-maximal effect; for activity change, negative = cytotoxicity: series mostly up to about 92 µM)
Outline: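 Luminescent ATP read-out (CellTiter-Glo, 30 min, RT) taken in the same wells as the bla reporter assay. HEK293T ER-beta-UAS-bla cells in 2% charcoal-stripped FBS were exposed to compounds with 1nM E2 for 16 hr at 37C.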

[6] = target: Estrogen receptor (Homo sapiens) (UniProt P03372); test: qHTS assay to identify small molecule agonists of the estrogen receptor alpha (ER-alpha) signaling pathway in the presence of an antagonist (AID 1259383); note: top concentration of the series differs between compounds; nearly all actives have a fitted effect of over 15% in size
Outline: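 Luciferase luminescence (ONE-Glo, 30min at room temperature) measured in VM7Luc4E2 cells after 22hr compound exposure at 15 concentrations, with 10.0nM ICI-182,780 final present; cells express endogenous ER-alpha and carry four EREs upstream of luciferase.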

[7] = qHTS assay to identify small molecule agonists of the estrogen receptor beta (ER-beta) signaling pathway - cell viability counter screen (AID 1259380; active = well fitted curve in the direction sought with a large enough effect in the repeat runs; an effect the other way counts as inactive or inconclusive; note: nearly all actives have a fitted effect of over 30% in size; note: potency is the fitted concentration of half-maximal effect)
Outline: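 Luminescence read-out (CellTiter-Glo, 30 min, room temp) taken in the same wells as the beta-lactamase reporter assay; ER-beta-UAS-bla HEK293T cells exposed to DMSO-dissolved compounds for 16 hr at 37C in 2% charcoal-stripped FBS medium.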

[8] = qHTS assay to identify small molecule agonists or antagonists of the thyroid stimulating hormone receptor (TSHR) signaling pathway - wild type cell line counter screen (AID 1259384)
Outline: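 Wild-type Hek293 cells, 800/well, 18 h at 37C, then compound with Ro20-1724 for 30 min RT. cAMP by HTRF (cAMP-d2/anti-cAMP cryptate), 1 h RT, fluorescence read. 15 concentrations, triplicates.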

[9] = target: Thyrotropin receptor (Homo sapiens) (UniProt P16473); test: qHTS assay to identify small molecule antagonists of the thyroid stimulating hormone receptor (TSHR) signaling pathway (AID 1259385); note: nearly all actives have a fitted effect of over 20% in size; note: potency is the fitted concentration of half-maximal effect
Outline: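 TSHR-HEK293 cells (800/well) plated 18 h, then compounds with Ro20-1724 and TSH at 1.5 ng/mL final, 30 min at room temperature. cAMP quantified by HTRF (cAMP-d2/anti-cAMP-cryptate, 1 h); 15 concentrations in triplicate.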

[10] = target: Androgen receptor (Homo sapiens) (UniProt P10275); test: qHTS assay to identify small molecule agonists of the androgen receptor (AR) signaling pathway in the presence of an antagonist (AID 1259381); note: nearly all actives have a fitted effect of over 15% in size; note: potency is the fitted concentration of half-maximal effect
Outline: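 Luciferase read-out (ONE-Glo, 30min room temperature) in MDA-kb2 MMTV-reporter cells; agonist mode run in presence of AR antagonist nilutamide, 3.0uM final. Compounds tested as 15-point series, 16hr exposure at 37C, 0% CO2.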
% is set by controls: 0 for no effect and ±100 for the full control effect.

Chain of Estrogen receptor beta (Homo sapiens) (Q92731 whole entry, looked up): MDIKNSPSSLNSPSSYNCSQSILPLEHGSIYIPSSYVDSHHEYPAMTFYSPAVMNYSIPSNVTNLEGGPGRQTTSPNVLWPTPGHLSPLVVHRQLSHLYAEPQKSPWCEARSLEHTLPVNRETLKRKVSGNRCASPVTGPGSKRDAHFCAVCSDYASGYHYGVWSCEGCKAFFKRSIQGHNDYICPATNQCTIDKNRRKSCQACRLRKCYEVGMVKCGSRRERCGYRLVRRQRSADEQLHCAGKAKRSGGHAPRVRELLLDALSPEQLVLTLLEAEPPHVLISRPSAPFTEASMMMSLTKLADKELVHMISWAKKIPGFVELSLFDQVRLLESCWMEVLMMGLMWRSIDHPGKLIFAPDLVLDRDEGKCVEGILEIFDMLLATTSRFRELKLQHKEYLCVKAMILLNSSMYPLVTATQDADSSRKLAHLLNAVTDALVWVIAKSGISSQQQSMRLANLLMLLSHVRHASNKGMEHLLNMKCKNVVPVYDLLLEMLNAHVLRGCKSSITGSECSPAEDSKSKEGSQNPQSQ
Chain of Estrogen receptor (Homo sapiens) (P03372 whole entry, looked up): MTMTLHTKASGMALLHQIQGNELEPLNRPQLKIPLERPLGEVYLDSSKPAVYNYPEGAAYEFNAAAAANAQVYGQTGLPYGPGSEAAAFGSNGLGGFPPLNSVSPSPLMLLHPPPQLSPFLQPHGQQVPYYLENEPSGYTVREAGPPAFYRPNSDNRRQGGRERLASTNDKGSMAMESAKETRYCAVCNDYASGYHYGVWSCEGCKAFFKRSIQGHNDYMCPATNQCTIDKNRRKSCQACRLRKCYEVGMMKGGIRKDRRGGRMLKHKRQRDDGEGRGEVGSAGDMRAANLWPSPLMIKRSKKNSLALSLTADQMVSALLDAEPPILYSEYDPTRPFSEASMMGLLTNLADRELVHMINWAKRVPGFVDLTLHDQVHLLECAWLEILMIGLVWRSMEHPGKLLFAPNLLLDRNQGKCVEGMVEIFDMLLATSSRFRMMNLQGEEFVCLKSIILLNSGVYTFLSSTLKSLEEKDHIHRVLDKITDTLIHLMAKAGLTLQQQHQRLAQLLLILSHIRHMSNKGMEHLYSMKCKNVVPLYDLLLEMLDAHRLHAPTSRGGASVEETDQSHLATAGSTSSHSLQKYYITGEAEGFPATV
Chain of Androgen receptor (Homo sapiens) (P10275 whole entry, looked up): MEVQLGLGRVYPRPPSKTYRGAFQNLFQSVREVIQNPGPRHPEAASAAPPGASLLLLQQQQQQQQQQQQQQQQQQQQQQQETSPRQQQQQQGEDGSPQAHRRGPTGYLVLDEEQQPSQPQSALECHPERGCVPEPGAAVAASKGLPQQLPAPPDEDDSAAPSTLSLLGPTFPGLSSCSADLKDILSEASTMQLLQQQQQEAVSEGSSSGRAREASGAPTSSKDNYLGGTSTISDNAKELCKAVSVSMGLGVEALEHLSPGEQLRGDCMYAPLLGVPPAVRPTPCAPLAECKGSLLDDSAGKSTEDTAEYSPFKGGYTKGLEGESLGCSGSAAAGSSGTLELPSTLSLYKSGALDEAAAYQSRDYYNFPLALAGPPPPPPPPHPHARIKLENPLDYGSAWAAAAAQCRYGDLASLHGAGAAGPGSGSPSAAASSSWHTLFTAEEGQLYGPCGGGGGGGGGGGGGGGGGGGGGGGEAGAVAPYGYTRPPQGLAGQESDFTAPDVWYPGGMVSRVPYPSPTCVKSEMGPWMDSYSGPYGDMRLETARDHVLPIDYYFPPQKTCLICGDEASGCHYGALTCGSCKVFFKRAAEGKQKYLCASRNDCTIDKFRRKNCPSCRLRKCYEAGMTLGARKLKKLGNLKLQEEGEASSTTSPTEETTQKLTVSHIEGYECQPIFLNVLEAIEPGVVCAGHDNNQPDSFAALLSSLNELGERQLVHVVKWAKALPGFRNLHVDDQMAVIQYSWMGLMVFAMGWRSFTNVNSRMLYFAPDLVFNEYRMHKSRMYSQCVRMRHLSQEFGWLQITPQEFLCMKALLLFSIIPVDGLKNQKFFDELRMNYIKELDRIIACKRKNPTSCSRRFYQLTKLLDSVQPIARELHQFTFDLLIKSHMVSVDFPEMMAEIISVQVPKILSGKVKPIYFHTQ
Chain of Thyrotropin receptor (Homo sapiens) (P16473 whole entry, looked up): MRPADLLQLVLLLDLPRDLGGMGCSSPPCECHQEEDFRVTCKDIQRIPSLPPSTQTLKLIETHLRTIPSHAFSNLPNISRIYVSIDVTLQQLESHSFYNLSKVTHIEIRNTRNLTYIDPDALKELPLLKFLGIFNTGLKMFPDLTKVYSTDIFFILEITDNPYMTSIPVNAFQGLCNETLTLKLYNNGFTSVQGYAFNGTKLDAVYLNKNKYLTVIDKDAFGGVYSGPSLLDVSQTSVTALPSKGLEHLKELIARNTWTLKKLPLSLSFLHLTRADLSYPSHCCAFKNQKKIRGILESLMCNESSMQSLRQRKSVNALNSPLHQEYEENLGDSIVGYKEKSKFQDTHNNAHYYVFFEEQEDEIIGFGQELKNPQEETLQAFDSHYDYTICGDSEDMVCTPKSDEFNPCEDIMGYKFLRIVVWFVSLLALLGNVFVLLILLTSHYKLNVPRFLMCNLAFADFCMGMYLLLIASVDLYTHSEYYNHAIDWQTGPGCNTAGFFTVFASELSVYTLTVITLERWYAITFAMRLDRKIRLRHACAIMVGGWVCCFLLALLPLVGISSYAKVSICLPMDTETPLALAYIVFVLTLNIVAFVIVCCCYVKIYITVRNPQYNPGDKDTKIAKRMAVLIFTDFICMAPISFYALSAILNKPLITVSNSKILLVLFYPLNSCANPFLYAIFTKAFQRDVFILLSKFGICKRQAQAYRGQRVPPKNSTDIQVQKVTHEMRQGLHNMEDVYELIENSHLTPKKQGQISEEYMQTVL

CCCCC1=NC2(CCCC2)C(=O)N1Cc1ccc(-c2ccccc2-c2nn[nH]n2)cc1
inactive: Potency [1] | Potency [2] | Potency [3] | Potency [4] | Potency [5] | Potency [6]

CCCCCCCCCCO[C@@H]1O[C@H](CO)[C@@H](O)[C@H](O)[C@H]1O
inactive: Potency [2] | Potency [4] | Potency [7] | Potency [5] | Potency [6] | Potency [8] | Potency [9]
active: Potency [1] 61.1 µM

c1ccc(-c2ccccn2)nc1
inactive: Potency [1] | Potency [2] | Potency [4] | Potency [7] | Potency [10] | Potency [5] | Potency [6] | Potency [8] | Potency [9]

C#CCN(C)CCCOc1ccc(Cl)cc1Cl
inactive: Potency [1] | Potency [2] | Potency [3] | Potency [4] | Potency [5] | Potency [6]

O=C(O)c1ccccc1Cl
inactive: Potency [1] | Potency [2] | Potency [3] | Potency [4] | Potency [8] | Potency [9]

CCN(CC)c1ccc(C(=C2C=CC(=[N+](CC)CC)C=C2)c2cc(S(=O)(=O)O)ccc2S(=O)(=O)[O-])cc1
inactive: Potency [2] | Potency [3] | Potency [10]
active: Potency [1] 2.66 µM | Potency [4] 26.6 µM

CN(C)CCN(Cc1ccccc1)c1ccccn1
inactive: Potency [1] | Potency [2] | Potency [3] | Potency [4] | Potency [6] | Potency [8] | Potency [9]

CCc1c(C(=O)NN2CCCCC2)nn(-c2ccc(Cl)cc2Cl)c1-c1ccc(Br)cc1
inactive: Potency [1] | Potency [2] | Potency [4] | Potency [6] | Potency [8] | Potency [9]
active: Potency [3] 4.33 µM

CCCCCCCCCCCCCCOS(=O)(=O)O
active: Potency [7] 30.6 µM | Potency [5] 61.1 µM
inactive: Potency [1] | Potency [2] | Potency [4] | Potency [6] | Potency [8]

CN(Cc1ccc(C(C)(C)C)cc1)Cc1cccc2ccccc12
inactive: Potency [1] | Potency [2] | Potency [4] | Potency [6]
active: Potency [7] 26.6 µM | Potency [5] 23.7 µM

COc1cc2nc(N(C)CCCNC(=O)C3CCCO3)nc(N)c2cc1OC (centres undefined)
inactive: Potency [2] | Potency [3] | Potency [7] | Potency [5] | Potency [6] | Potency [8] | Potency [9]
active: Potency [1] 13.3 µM

CCCCC(=O)OCC(=O)[C@H]1[C@H](C)C[C@H]2[C@@H]3C[C@H](F)C4=CC(=O)C=C[C@]4(C)[C@@]3(F)[C@@H](O)C[C@@]21C
inactive: Potency [1] | Potency [2] | Potency [3] | Potency [4] | Potency [5] | Potency [6] | Potency [8] | Potency [9]
active: Potency [10] 0.0067 µM

O=C(O)C(S)C(S)C(=O)O (centres undefined)
inactive: Potency [1] | Potency [2] | Potency [3] | Potency [4] | Potency [5] | Potency [8] | Potency [9]

COc1ccnc(CS(=O)c2nc3ccc(OC(F)F)cc3[nH]2)c1OC (centres undefined)
inactive: Potency [1] | Potency [2] | Potency [3] | Potency [4] | Potency [5] | Potency [6] | Potency [8] | Potency [9]

Cc1ncc(CO)c(C=O)c1O
inactive: Potency [1] | Potency [2] | Potency [3] | Potency [4] | Potency [7] | Potency [6] | Potency [8] | Potency [9]

OC(CN1CCC(Cc2ccc(F)cc2)CC1)c1ccc(Cl)cc1 (centres undefined)
active: Potency [1] 23.7 µM
inactive: Potency [2] | Potency [3] | Potency [7] | Potency [10]

Cc1[nH]c(C)c(Cl)c(=O)c1Cl
inactive: activity change, negative = inhibition [1] 33.7% [at 19 µM] | activation [2] 0.451% [at 19 µM] | activity, negative = inhibition [3] 9.97% [at 19 µM] | activity change, negative = cytotoxicity [4] 0.0878% [at 19 µM] | activity change, negative = cytotoxicity [7] 2.64% [at 19 µM] | Potency [6] | cAMP activity change [8] 6.03% [at 18.9 µM, active compounds read high] | activity change, negative = inhibition [9] 4.84% [at 19 µM]

CCN(CC)CCNC(=O)c1cc(Br)c(N)cc1OC
inactive: Potency [1] | Potency [2] | Potency [3] | Potency [4] | Potency [5] | Potency [6] | Potency [8] | Potency [9]

O=C(Cl)c1cc(C(=O)Cl)cc(C(=O)Cl)c1
active: Potency [9] 68.6 µM
inactive: Potency [1] | Potency [2] | Potency [3] | Potency [4] | Potency [7] | Potency [6] | Potency [8]

CCCCCCCCCCCC(=O)OC[C@@H](O)[C@H]1OC[C@H](OCCO)[C@H]1OCCO
inactive: Potency [1] | Potency [2] | Potency [4] | Potency [7] | Potency [5] | Potency [6] | Potency [8] | Potency [9]

CC1OC(=O)C(C)OC1=O (centres undefined)
inactive: Potency [1] | Potency [2] | Potency [3] | Potency [4] | Potency [5] | Potency [6] | Potency [8] | Potency [9]

O=[N+]([O-])c1ccc2[nH]ncc2c1
inactive: Potency [1] | Potency [3] | Potency [4] | Potency [7] | Potency [5] | Potency [6] | Potency [8] | Potency [9]

C=C(C)C(=O)OCC
inactive: Potency [1] | Potency [3] | Potency [4] | Potency [7] | Potency [5] | Potency [6] | Potency [8] | Potency [9]

CCO[Si](CCCCl)(OCC)OCC
inactive: Potency [1] | Potency [3] | Potency [4] | Potency [7] | Potency [5] | Potency [6] | Potency [8] | Potency [9]

CCCCCCCCCOS(=O)(=O)O
inactive: Potency [1] | Potency [3] | Potency [4] | Potency [7] | Potency [5] | Potency [6] | Potency [8] | Potency [9]

CC(C)(COC(=O)c1ccccc1)COC(=O)c1ccccc1
inactive: Potency [1] | Potency [3] | Potency [4] | Potency [7] | Potency [5] | Potency [8] | Potency [9]

Cc1c(N)cccc1[N+](=O)[O-]
inactive: Potency [1] | Potency [3] | Potency [4] | Potency [7] | Potency [5] | Potency [6] | Potency [8] | Potency [9]
